Reference: PubChem BioAssay (NCI)
About 79,000 compounds went through this panel and 15% of them were active in at least one assay; those are over-represented in the sample as a whole. Unmarked numbers belong to inactive results. Activity calls are given as the source filed them. Rule as the data show it: active = growth inhibition above about 70%; inactive = the rest.

Key:
[1] = NCI Yeast Anticancer Drug Screen. Data for the rad50 strain (AID 155);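 also: 0% = growth of vehicle-only cultures of the same strain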; settings: S. cerevisiae rad50 strain growth inhibition; at 50.0 µM; active compounds read high
Method in brief: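 A DNA repair-deficient yeast mutant serves as the test organism; compound-induced growth inhibition is calculated against vehicle-treated cells.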

[2] = NCI Yeast Anticancer Drug Screen. Data for the mec2-1 strain (AID 157); settings: S. cerevisiae mec2-1 strain, at 50.0 µM, active compounds read high
Method in brief: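 Using mec2-1 yeast: add compound, measure growth, express inhibition versus vehicle-treated cultures.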

[3] = NCI Yeast Anticancer Drug Screen. Data for the sgs1 mgt1 strain (AID 161);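 also: 0% = growth of cultures given vehicle only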; settings: S. cerevisiae sgs1 mgt1 strain, at 50.0 µM, active compounds read high
Method in brief: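 Percent growth inhibition was derived by comparing compound-exposed mutant yeast with vehicle-exposed cultures. The strain carries alterations in DNA damage repair.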

[4] = NCI Yeast Anticancer Drug Screen. Data for the cln2 rad14 strain (AID 165);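 also: 0% = growth equal to vehicle treated cultures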; settings: S. cerevisiae cln2 rad14 strain, at 50.0 µM, active compounds read high
Method in brief: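 Yeast strain cln2 rad14, bearing defects in cell cycle control and DNA repair, serves as the test system; values reflect growth inhibition compared with vehicle.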

[5] = NCI Yeast Anticancer Drug Screen. Data for the bub3 strain (AID 167); settings: S. cerevisiae bub3 mutant strain, at 50.0 µM, active compounds read high
Method in brief: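 Inhibition values come from growth of compound-treated mutant yeast normalised to vehicle-treated controls.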

[6] = NCI Yeast Anticancer Drug Screen. Data for the mlh1 rad18 strain (AID 175); settings: S. cerevisiae mlh1 rad18 strain growth inhibition; at 50.0 µM; active compounds read high
Method in brief: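 Steps: expose repair-defective yeast to compound; measure growth; express inhibition against vehicle-treated controls.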

| SMILES | growth inhibition [1] | growth inhibition [2] | growth inhibition [3] | growth inhibition [4] | growth inhibition [5] | growth inhibition [6] |
| --- | --- | --- | --- | --- | --- | --- |
| Cc1cn(C2CC(O)C(COC(N)=O)O2)c(=O)[nH]c1=O (stereo unspecified) | -38.2% | -20.9% | -11.6% | -5.3% | -44.3% | 2.35% |
| C=C(C)c1ccc(B2Nc3ccccc3N2)cc1 | 53.6% | 30.2% | 45.6% | 18.8% | 40.8% | 58.5% |
| CN1C(=O)c2ccccc2CC12c1ccccc1C(=O)N2C (stereo unspecified) | 2.8% | -13.6% | 22.9% | -0.55% | 15.9% | 4.45% |
| CC(=O)Nc1ccc(C(O)/C(=N/N)c2nc3ccc(Cl)cc3[nH]c2=O)cc1 (stereo unspecified) | 9.15% | -8.9% | -6% | -1.1% | 5.55% | -26.9% |
| CC(=O)Oc1nnc(-c2ccccc2)c(-c2ccccc2)n1 | 24.5% | 16.9% | 17.1% | 13.8% | 7.4% | 17.3% |
| CCOC(=O)CCC1CCCCC1 | -1.1% | -8.15% | -19.4% | 0.65% | -3.2% | 8.15% |
| COC(=O)c1cc(=O)c2ccc(Cl)cc2[nH]1 | -8.05% | 4.05% | -10.9% | -14.6% | -18.3% | -25.3% |
| CC(=O)OCc1c(COC(C)=O)c(-c2ccc(Cl)c(Cl)c2)n2c1CCC2 | 14.8% | -17.1% | 3.2% | 16.7% | -21.3% | 13.2% |
| NCCCCC(N)C(=O)NCCNc1ccc(NCCNC(=O)C(N)CCCCN)c2c1C(=O)c1ccccc1C2=O (stereo unspecified) | 11.5% | 7.4% | 1.45% | -4.85% | -21.5% | -19.1% |
| CC(O)CN(CC(C)O)S(=O)(=O)c1ccc(N)cc1 (stereo unspecified) | -9.15% | -14.2% | -0.45% | -9.3% | 13.8% | -2% |
| Cc1nn(CO)c(C)c1Br | 9.8% | -18.4% | 5.9% | 21.8% | -2.6% | 11.7% |
| CCOC(=O)Nc1nc2ccccc2n1CN1CCCCC1 | 18.5% | 11.1% | 23.4% | 16.4% | 0.2% | 27.2% |
| CC(=O)OC(C)C1(C)CCC2CCCC(C)(C)C2C1 (stereo unspecified) | -6.4% | -5.15% | -11.9% | 0.7% | 9.45% | -13.7% |
| CCCCN(CCCC)C(=Nc1ccccc1)N(CCCC)CCCC | -13.2% | -3.4% | -23.8% | 10% | -38.9% | -15.3% |
| Cc1c(C(=O)O)c(-c2ccc([N+](=O)[O-])cc2)c(C=O)n1-c1ccccc1 | -4.9% | 10.9% | 3.3% | -8.5% | 25.7% | 22.9% |
| NC(Cc1c(F)c(F)c(F)c(F)c1F)C(=O)O (stereo unspecified) | -2.6% | 2.95% | 11.2% | -11.3% | -12.1% | -7.4% |
| Cc1ccc(NC(=O)CCC(=O)C(C#N)c2ccc(Cl)cc2)cc1C (stereo unspecified) | -8.25% | -7.95% | 8.55% | 4.75% | 8.4% | 0.25% |
| NC(=O)N/N=C(\Cc1nc2ccc(Cl)cc2[nH]c1=O)C(=O)Nc1ccc(Cl)cc1Cl | 11.9% | 11.8% | 7.2% | -30.1% | -0.85% | 15.2% |
| Oc1ccc(Cl)cc1/C=N/NC(=S)Nc1cccc2cccnc12 | 24.1% | 12.6% | 10.7% | 20.6% | 20.1% | 15.7% |
| CSc1nc(Br)nc2c1ncn2C1CC(Oc2ccc(C)cc2)C(COc2ccc(C)cc2)O1 (stereo unspecified) | 13.4% | 4.3% | 22.1% | 18.6% | 17.1% | -23.8% |
| NC(CCCCC(=O)O)C(=O)O (stereo unspecified) | -30.1% | -22.3% | -12.9% | -38.2% | -11.2% | 0.15% |

| SMILES | growth inhibition [1] | growth inhibition [2] | growth inhibition [3] | growth inhibition [4] | growth inhibition [5] | growth inhibition [6] |
| --- | --- | --- | --- | --- | --- | --- |
| OCCCNc1ncnc2[nH]ncc12 | 7.7% | 16.1% | 11.6% | 59% | -4.9% | 13.4% |
| Nc1nc(N)nc(-c2cc(Br)c(N)c(Br)c2)n1 | -2.55% | -7.45% | 0.95% | 34.6% | 3.3% | -8.25% |
| O=C1OC(=O)c2ccc(SCC(O)CCl)c3cccc1c23 (stereo unspecified) | 99.4% (active) | 99.5% (active) | 98.7% (active) | 95.8% (active) | 98.9% (active) | 99.2% (active) |
| NC(CCCC(N)P(=O)(O)c1ccccc1)P(=O)(O)c1ccccc1 (stereo unspecified) | -37.9% | -40.5% | -63.5% | -9.65% | -45.5% | -46.6% |
| COc1cc(C2=C3C(=O)OCC3Cc3ccccc32)ccc1OCc1ccccc1 (stereo unspecified) | 18.9% | -0.5% | 7.5% | 5.55% | 11.1% | 29.6% |
| CC(C)(C)NC(NC(C)(C)C)=C(/C=C(/Cl)[N+](=O)[O-])[N+](=O)[O-] | -5.5% | -21.1% | 0.45% | -10.9% | 15.9% | 15.1% |
| c1cc2cc(c1)CNCCNCCNCc1cccc(c1)CNCCNCCNC2 | -22.4% | -17.4% | -30.6% | 16.9% | 6% | -2.9% |
| CC(C)C[N+](=O)[O-] | -23.4% | -21.1% | -4.05% | -12.7% | -1.25% | 11.3% |
| CC[O-].Cc1ccc2cccc([O-])c2n1.Cc1ccc2cccc([O-])c2n1.Cc1ccc2cccc([O-])c2n1.[Ti+4] | -18.1% | -5.75% | -1.5% | 20% | -1.25% | 4.3% |
| CCOC(=O)C(=O)C1CC(c2ccccc2)=NNC1=O (stereo unspecified) | 23% | 26.5% | 12.9% | 23.1% | 31.1% | 26.2% |
| CCNCc1cc(Nc2cc(C)nc(/N=C(\N)Nc3ccc(Cl)c(Cl)c3)n2)ccc1OC | 98.8% (active) | 99% (active) | 99.3% (active) | 97.5% (active) | 98.2% (active) | 98.4% (active) |
| C(=C/c1ccc(-c2ccccc2)cc1)/c1ccc(-c2ccccc2)cc1 | -4.5% | -13.4% | 11.2% | -23.3% | 24.4% | -2.45% |
| CNc1ccn(C2OC(CO)C(O)C2SC(C)(C)C)c(=O)n1 (stereo unspecified) | 6.15% | 0.25% | 13.7% | 9.1% | 0.45% | 28.6% |
| CCCCCCCCCCCCCCCCCC(=O)OCC([N+](=O)[O-])([N+](=O)[O-])[N+](=O)[O-] | -9.3% | -1.3% | -5.3% | -19% | -26.1% | 1.9% |
| Cc1ccc(NC(N)=O)cc1 | -33.5% | -43.9% | -24.1% | 10.7% | -1.05% | -5.9% |
| Cc1ccc(N=C2SC(=NN(C)C)SC2=Nc2ccc(C)cc2)cc1 | 18.9% | -14.1% | 8.35% | -20.3% | -5.25% | -11.6% |
| C1=COC(C2NCCCN2)CC1 (stereo unspecified) | -5.9% | 8.25% | -2.6% | -68.8% | -26.5% | -3.7% |
| Cn1c(CC(O)c2nc3ccccc3n2C)nc2ccccc21 (stereo unspecified) | -18.7% | -18.6% | -10.2% | -8.75% | -23.8% | -33.5% |
| O=C1C2=C(c3ccccc31)C(c1ccc(F)cc1)N1C(=O)CCSC1=N2 (stereo unspecified) | 45.1% | 19.1% | 63% | 40.1% | 48.6% | 56.1% |
| O=[N+]([O-])c1ccc(SCN(CSc2ccc([N+](=O)[O-])cc2)Cc2ccccc2)cc1 | -6.35% | -6.85% | -1.2% | -17.4% | 4.65% | -7% |
